Reference: PubChem BioAssay (NCATS)
Inconclusive results are not listed. Entries that show only a call come without a potency. Calls of active or inactive are those of the source. Calls come from the whole dose curve; as a rule, active = well fitted curve in the direction sought with a large enough effect; inconclusive = small, poorly fitted or top-dose-only effect, or another doubt; inactive = no such curve, though single readings can be large; an effect the other way counts as inactive or inconclusive.

Assays:
[1] = test system: Zika virus NS2B-NS3 protease (unlinked complex); assay: Primary screen GU Rhodamine qHTS for Zika virus inhibitors: Unlinked NS2B-NS3 protease assay (AID 1347159); note: nearly all actives have a fitted effect of over 60% in size; note: potency is the fitted concentration of half-maximal effect
Outline: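 A qHTS format was used, with compound concentrations ranging up to 114 microM. Each compound was preincubated with 25 nM NS2B-NS3 protease, and the substrate was then added at 1.5 microM. Curves were fitted with a 4-parameter Hill model.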

[2] = test system: Zika virus NS2B-NS3 protease (linked construct); assay: Primary screen NINDS Rhodamine qHTS for Zika virus inhibitors (AID 1347160); note: nearly all actives have a fitted effect of over 55% in size
Outline: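 Kinetic fluorescence (Ex 480 nm, Em 540 nm) over 15 min with 1.5 microM Rhodamine110 peptide and 25 nM linked protease.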

[3] = molecular target: Calcium and integrin-binding protein 1 (Homo sapiens) (UniProt Q99828); assay: Primary qHTS for Identification of Calcium Integrin Binding Protein 1 (CIB1) Competitor (AID 1508620);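 note: GST tagged CIB1 binding a fluorescein labelled alphaIIb integrin peptide tracer; top concentration of the series differs between compounds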
Sequence of Calcium and integrin-binding protein 1 (Homo sapiens) (Q99828 whole entry, looked up): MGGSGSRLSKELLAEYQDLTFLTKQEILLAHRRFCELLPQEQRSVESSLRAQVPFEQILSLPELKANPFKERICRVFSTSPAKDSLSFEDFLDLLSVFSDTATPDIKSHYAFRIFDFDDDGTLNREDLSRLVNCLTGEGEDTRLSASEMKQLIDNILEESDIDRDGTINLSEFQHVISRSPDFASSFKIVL
Outline: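 CIB1-GST (1 uM final) and compound incubated 15 min at room temperature before adding FITC-alphaIIb peptide tracer (100 nM final). Competition for binding read by fluorescence polarization (ex 480, em 540) after another 15 min at room temperature.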

[4] = molecular target: Glutathione peroxidase 1 (Homo sapiens) (UniProt P07203); assay: Primary qHTS Assay for Inhibitors of Recombinant Selenoprotein Glutathione Peroxidase 1 (GPX1) (AID 1845191); note: nearly all actives have a fitted effect of over 65% in size
Sequence of Glutathione peroxidase 1 (Homo sapiens) (P07203 whole entry, looked up): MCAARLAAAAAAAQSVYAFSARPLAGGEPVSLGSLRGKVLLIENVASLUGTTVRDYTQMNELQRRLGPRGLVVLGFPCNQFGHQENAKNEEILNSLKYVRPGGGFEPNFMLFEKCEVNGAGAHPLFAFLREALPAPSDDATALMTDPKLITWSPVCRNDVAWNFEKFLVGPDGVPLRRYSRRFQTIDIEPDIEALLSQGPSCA
Outline: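 10 nM GPX1 + cpd, 30 min RT; start w/ 1 mM GSH, 0.5 mM cumene hydroperoxide, 0.5 mM NADPH, 100 nM GR, 0.01% BSA; buffer 50 mM Tris-HCl pH 7.5, 2 mM EDTA, 150 mM NaCl; Fl 340/450, 0 & 15 min.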

[5] = molecular target: Phospholipid hydroperoxide glutathione peroxidase GPX4 (Homo sapiens) (UniProt P36969); assay: Primary qHTS Assay for Inhibitors of Recombinant Selenoprotein Glutathione Peroxidase 4 (GPX4) (AID 1845192); settings: outcome: dose series up to 50 µM unless noted; note: nearly all actives have a fitted effect of over 65% in size
Sequence of Phospholipid hydroperoxide glutathione peroxidase GPX4 (Homo sapiens) (P36969 whole entry, looked up): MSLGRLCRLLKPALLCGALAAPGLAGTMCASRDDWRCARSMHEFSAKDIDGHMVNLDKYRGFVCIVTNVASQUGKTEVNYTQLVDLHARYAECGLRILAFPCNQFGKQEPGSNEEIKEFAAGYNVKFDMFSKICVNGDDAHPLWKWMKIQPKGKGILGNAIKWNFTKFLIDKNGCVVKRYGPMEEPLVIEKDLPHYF
Outline: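 NADPH consumption, followed by fluorescence at 340/450 nm between 0 and 15 min, reports GPX4 activity via coupled glutathione reductase (100 nM). Enzyme 200 nM was pre-exposed to compound 30 min; 0.5 mM cumene hydroperoxide and 1 mM GSH served as substrates.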

[6] = molecular target: Luciferin 4-monooxygenase (Photinus pyralis) (UniProt P08659); assay: Primary firefly luciferase (FLuc) qHTS assay for identification of artifact compounds. (AID 1845220); note: nearly all actives have a fitted effect of over 60% in size
Outline: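 Cell-free, 1536-well qHTS. Buffer pH 7.6 with 0.01% Tween-20 and 0.05% BSA; 10 uM D-luciferin, 10 uM ATP; 10 nM P. pyralis luciferase; luminescence after 5 min.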

[7] = test system: Nanoluciferase (engineered Oplophorus gracilirostris luciferase); assay: Primary Nanoluciferase (NLuc) qHTS assay for identification of artifact compounds. (AID 1845222)
Outline: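 Compounds are pinned into diluted (1:55) conditioned medium of NLuc-expressing S16 cells and held 15 min at room temperature protected from light. Nano-Glo substrate follows, and luminescence is read 5 min later.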

C33A = assay: Primary qHTS to identify gynecologic anti-cancer compounds using libraries of approved drugs and bioactive compounds (AID 1345084); settings: Gynecologic cancer cell panel viability, ATPlite luminescence, 48 h; series mostly up to 57.5 µM; note: nearly all actives have a fitted effect of over 55% in size; note: potency is the fitted concentration of half-maximal effect
Outline: (§1)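 ATP-based viability (ATPlite), 1,000 cells/well, 16 h pre-incubation, 48 h compound at 37 C, 5% CO2, 15 min RT before read.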

HeLa = assay: as above; settings: Gynecologic cancer cell panel viability, ATPlite luminescence, 48 h; series mostly up to 57.5 µM
Outline: as §1

JEG-3 = assay: as above; settings: Gynecologic cancer cell panel viability, ATPlite luminescence, 48 h; series mostly up to 57.5 µM
Outline: as §1

OV90 = assay: as above; settings: Gynecologic cancer cell panel viability, ATPlite luminescence, 48 h; series mostly up to 57.5 µM
Outline: as §1

PA-1 = assay: as above; settings: Gynecologic cancer cell panel viability, ATPlite luminescence, 48 h; series mostly up to 57.5 µM
Outline: as §1

[8] = Primary qHTS for inhibitors of nuclear receptor binding SET domain protein 2 (NSD2) in an isogenic RCH-ACV NSD2 p.E1099K mutant (9B) (AID 1645876); note: potency is the fitted concentration of half-maximal effect; nearly all actives have a fitted effect of over 70% in size
[9] = Primary qHTS for inhibitors of nuclear receptor binding SET domain protein 2 (NSD2) in an RCH-ACV wild type WT cells (2C) (AID 1645877); note: potency is the fitted concentration of half-maximal effect; nearly all actives have a fitted effect of over 70% in size
[10] = Primary redox qHTS assay for identification of artifact compounds. (AID 1845223)
Outline: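 Amplex Red (25 uM) and HRP (250 mU/mL) in HBSS, with compounds for 15 min, then 250 uM DTT for 30 min, room temperature, dark. Fluorescence 525/598 nm read; normalized to DMSO and 10 uM DA3003; Hill fit.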

CASKI = assay: Primary qHTS to identify gynecologic anti-cancer compounds using libraries of approved drugs and bioactive compounds (AID 1345084); settings: Gynecologic cancer cell panel viability, ATPlite luminescence, 48 h; series mostly up to 57.5 µM; note: nearly all actives have a fitted effect of over 55% in size; note: potency is the fitted concentration of half-maximal effect
Outline: as §1

Es-2 = assay: as above; settings: Gynecologic cancer cell panel viability, ATPlite luminescence, 48 h; series mostly up to 57.5 µM
Outline: as §1

Hek293T = assay: as above; settings: Gynecologic cancer cell panel viability, ATPlite luminescence, 48 h, control line for the selectivity index; series mostly up to 57.5 µM
Outline: as §1

Tov-21-G = assay: as above; settings: Gynecologic cancer cell panel viability, ATPlite luminescence, 48 h; series mostly up to 57.5 µM
Outline: as §1

Tov112D = assay: as above; settings: Gynecologic cancer cell panel viability, ATPlite luminescence, 48 h; series mostly up to 57.5 µM
Outline: as §1

| SMILES | Potency [1] | Potency [2] | outcome [3] | Potency [4] | Potency [5] | Potency [6] | Potency [7] | Potency (C33A) | Potency (HeLa) | Potency (JEG-3) | Potency (OV90) | Potency (PA-1) | Potency [8] | Potency [9] | Potency [10] | Potency (CASKI) | Potency (Es-2) | Potency (Hek293T) | Potency (Tov-21-G) | Potency (Tov112D) |
| --- | --- | --- | --- | --- | --- | --- | --- | --- | --- | --- | --- | --- | --- | --- | --- | --- | --- | --- | --- | --- |
| COc1ccc2c3ccnc4ccc(=O)n(c2c1)c43 | inactive | inactive | inactive | inactive | inactive | inactive | inactive | inactive | 14.1 µM (active) | inactive | inactive | 25.1 µM (active) |  |  |  |  |  |  |  |  |
| CC(C)c1ccc(NC(=O)C(c2ccccc2)N(C)C(=O)Cc2c[nH]c3ccccc23)cc1 (centres undefined) | 79.4 µM (active) |  | inactive | inactive | inactive |  | inactive | inactive | inactive | inactive | inactive | inactive | 20.5 µM (active) | 20.5 µM (active) | inactive | inactive | inactive | inactive | inactive | inactive |
| C[C@@H](O[C@H]1OCCN(Cc2n[nH]nc2CN(C)C)[C@H]1c1ccc(F)cc1)c1cc(C(F)(F)F)cc(C(F)(F)F)c1 | inactive | inactive | inactive | inactive | inactive | inactive | inactive | inactive | inactive | inactive | inactive | inactive | 16.3 µM (active) | 14.5 µM (active) |  | inactive | inactive | inactive | inactive | inactive |
